Results: PubChem BioAssay AID1903 (Southern Research Specialized Biocontainment Screening …, 2009)
“And” between values parts separate entries of the source, which are not always exact repeats. Identical values can stand only once. In all, about 310,000 compounds went through this assay and about 1,200 (0.39%) were called active. No rule for the calls is given here. Only a sample is shown. Potency and affinity values are given separately.

molecular target: Large T antigen (Simian virus 40) (UniProt P03070); test: TAg ATPase/helicase activity blockers – biochemical (AID 1903); conditions: SV40 large T antigen ATPase/helicase inhibition assay; at 20 µM; active compounds read high
Sequence (P03070 whole entry, looked up): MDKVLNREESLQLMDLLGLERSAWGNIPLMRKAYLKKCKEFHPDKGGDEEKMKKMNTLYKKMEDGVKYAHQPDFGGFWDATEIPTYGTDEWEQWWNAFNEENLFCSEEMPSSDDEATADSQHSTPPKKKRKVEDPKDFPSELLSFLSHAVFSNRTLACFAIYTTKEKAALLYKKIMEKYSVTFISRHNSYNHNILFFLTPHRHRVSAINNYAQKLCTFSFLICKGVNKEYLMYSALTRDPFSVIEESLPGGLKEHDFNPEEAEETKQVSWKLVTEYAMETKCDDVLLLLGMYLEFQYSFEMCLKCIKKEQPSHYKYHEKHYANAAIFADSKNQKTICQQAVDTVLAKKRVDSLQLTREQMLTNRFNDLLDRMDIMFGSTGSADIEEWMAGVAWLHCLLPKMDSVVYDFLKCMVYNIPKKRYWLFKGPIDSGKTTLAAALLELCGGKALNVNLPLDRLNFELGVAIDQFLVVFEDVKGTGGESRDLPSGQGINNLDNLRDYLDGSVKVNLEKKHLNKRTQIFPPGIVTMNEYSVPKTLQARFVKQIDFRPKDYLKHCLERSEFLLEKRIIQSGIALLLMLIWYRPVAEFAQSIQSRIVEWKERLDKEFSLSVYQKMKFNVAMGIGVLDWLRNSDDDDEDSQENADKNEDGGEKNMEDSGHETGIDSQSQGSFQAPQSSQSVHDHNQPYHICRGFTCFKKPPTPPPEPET

inhibition, inactive:
COCCSc1nc2c(c(=O)[nH]c(=O)n2C)n1CCCc1ccccc1 3.03%
Cc1noc(C)c1COC(=O)c1cccnc1SCC(=O)Nc1ccc2c(c1)OCO2 2.06%
Cc1ccccc1Cn1cnc2c(NS(C)(=O)=O)c(C)c(C)cc21 0.14%
NC(N)=N/N=C/c1c(Cl)cccc1Cl 21.2% and 9.2%
Cc1c(Cl)cccc1N=C(N)N=C(N)N 13.8%
COc1cc(/C=N/N=C2/NC(=O)C(c3ccccc3)S2)ccc1O (configuration not stated) 30.9%
COc1cc(/C=N/N=C(/C(=O)c2ccccc2)c2ccccc2)cc(OC)c1O 15.6%
O=C1Nc2ccccc2/C1=N/N=C/c1cccc(O)c1 13.2%
COc1ccc(O)c(/C=N/N=C2/C(=O)Nc3ccccc32)c1 12.5%
COc1ccc(OC)c(N=C2C(=O)Nc3ccccc32)c1 4.71%
Cc1ccsc1/C=N/N=C1\C(=O)Nc2ccccc21 -4.81%
COC(=O)c1ccc(S(=O)(=O)N2C3CCC2CC(NC(=O)C2CC2)C3)cc1 (configuration not stated) -2.31%
CCCCN(CCCC)CCCNC(=O)C12CN(Cc3ccccc3)CC1C(c1cccc([N+](=O)[O-])c1)=NO2 (configuration not stated) 6.72%
Cc1cc(NCc2ccccc2)n2ncc(-c3ccccc3)c2n1 3.96%
CC(=O)OC[C@H]1O[C@@H](O/N=C/C[C@@H]2C=C[C@H](OC(C)=O)[C@@H](COC(C)=O)O2)[C@H](OC(C)=O)[C@@H](OC(C)=O)[C@@H]1OC(C)=O 7.46%
Cc1cc(NC(=O)C(C)SCC(=O)Nc2ccc(SC(F)F)cc2)no1 (configuration not stated) 15.7%
Cc1ccc(C(=O)Cc2cc3ccccc3oc2=O)c(C)c1 9.25%
Oc1ccc(-c2nc3ccccc3s2)c(O)c1 21%
O=S(=O)(O)c1cc(O)ccc1O 25.8%
O=C(Cc1ccccc1)NCc1cccnc1 5.27%
CC(OC(=O)Cc1n[nH]c(=O)c2ccccc12)C(=O)Nc1cccc([N+](=O)[O-])c1 (configuration not stated) 8.17%
COC(=O)c1cc(NS(=O)(=O)c2ccc(Cl)c(N3C(=O)c4ccc(C(=O)O)cc4C3=O)c2)cc(C(=O)OC)c1 11.3%
CCN1C(=O)C2(C(C(=O)c3cc4ccccc4o3)=C(O)C(=O)N2CCCN2CCOCC2)c2ccccc21 (configuration not stated) 16.1%
CCN1C(=O)C2(C(C(=O)c3ccc(C)o3)=C(O)C(=O)N2CCCN(C)C)c2ccccc21 (configuration not stated) 27.5%
CCC(=O)Nc1ccc(C(=O)NNC(=O)c2cccc(C)c2)cc1 5.14%
COc1cccc2c1-c1c(O)cccc1C2=O 9.33%
COc1cc(/C=C/c2ccc3cccc(O)c3n2)c(Br)cc1O 0.04%
O=C(CSc1nnc(-c2cccnc2)n1-c1ccccc1)Nc1ccc2c(c1)OCO2 18.3%
N#Cc1ccsc1NC(=O)CN1C(=O)NC2(CCCC2)C1=O 13.3%
CCCOc1ccc(N2C(=O)CC(NCC#N)C2=O)cc1 (configuration not stated) 3.6%
Nc1c(-c2ccc(Cl)cc2)cnn1-c1cc(C(F)(F)F)cc(C(F)(F)F)c1 10.5%
Oc1ccccc1C1=Nc2ccccc2N=C(c2cccs2)C1 12.3%
O=C(O)C1CC(c2ccccc2)=Nc2ccccc2S1 (configuration not stated) 19.3%
CCn1cc(S(=O)(=O)CC(=O)Nc2cc(C)ccc2C)c2ccccc21 3.58%
CC(=O)c1ccc(OCCCC(=O)NC2CCC(C)CC2)cc1 (configuration not stated) 23.9%
Cc1cccc(-c2noc(CN(C)C(=O)COc3ccccc3)n2)c1 13.7%
Cc1nn(-c2ccccc2)c(Cl)c1C(=O)Nc1ccc(N2CCOCC2)cc1 9.69%
Cc1nn(-c2ccccc2)c(C)c1C(=O)Nc1ccc(N2CCOCC2)cc1 26.7%
C/C(CC(=O)Nc1ccc2c(c1)OCCO2)=N\NC(=O)c1ccc([N+](=O)[O-])cc1Cl 3.29%
C/C(CC(=O)NCc1ccco1)=N\NC(=O)c1ccc(Cl)cc1Cl 5.88%
C/C(CC(=O)Nc1ccc(N(C)C)cc1)=N\NC(=O)c1ccc(Cl)cc1 21.9%
C/C(CC(=O)Nc1ccc(N(C)C)cc1)=N\NC(=O)c1ccc([N+](=O)[O-])cc1 22.9%
Cc1nnsc1C(=O)N1CCCC(N2CCN(c3cccc(C(F)(F)F)c3)CC2)C1 (configuration not stated) 12.9%
COCC(=O)Nc1ccc2c(c1)OCC(=O)N2Cc1ccccc1F 20.2%
CC(=O)N1CCN(CC(=O)O)CC1 5.47%
Cn1c(N)c(C(=O)Nc2ccccc2)c(=O)[nH]c1=O 5.18%
Cn1c2ccccc2c2cnn(CC(=O)NCCCN3CCN(c4ccccc4F)CC3)c(=O)c21 9.9%
CCCNC(=O)Cn1sc2nc(C)cc(C)c2c1=O 8.82%
Cc1c(Cl)cccc1NC(=O)Cn1cc(C(F)(F)F)cc(Cl)c1=O 6.09%
COc1ccc(OC)c(CCNC(=O)Cn2nc(C)c3c(C)n(-c4ccccc4)nc3c2=O)c1 2.47%
O=C(CCNC(=O)Cn1ccc2ccccc2c1=O)NCCCN1CCN(c2ccccc2F)CC1 -2.74%
Cc1ccc(NC(=O)Cn2sc3nc(C)cc(C)c3c2=O)c(Cl)c1 5.12%
O=C(c1cc([N+](=O)[O-])ccc1Cl)N1c2ccccc2Sc2ccccc21 3.02%
Cc1cc(C)cc(OCc2nnc(SCC(=O)NC3CC3)n2C)c1 -1.01%
CCOC(=O)N1CCC(N2C(=O)c3ccc(C(=O)NCCOC)cc3C2=O)CC1 5.99%
COc1cccc(NC(=O)Nc2cc(C)ccc2OC)c1 2.17%
CCCc1cc(=O)oc2cc(C)cc(OCC(=O)NCC(O)c3ccccc3)c12 (configuration not stated) 12.5%
Cc1ccc(N2CC(=O)N(NC(=O)Nc3ccc(Cl)c(Cl)c3)CC2=O)cc1 13.8%
O=C(CCC(=O)N1CCN(Cc2ccccc2)CC1)Nc1nnc(C2CCCCC2)s1 13.1%
CSCCC(NC(N)=O)C(=O)Nc1cccc(S(=O)(=O)N2CCOCC2)c1 (configuration not stated) 2.59%
O=C(CCCOc1ccc(Br)cc1)NNC(=O)c1ccncc1 26.4%
CCc1ccc(NC(=O)c2cc(-c3ccco3)on2)cc1 6.38%
O=C(CSc1cn(Cc2ccccc2)c2ccccc12)NCc1ccc(F)cc1 6.13%
C=CCn1c(=S)[nH]c2scc(-c3cccs3)c2c1=O 9.96%
C=CCn1c(SCC(=O)NCCCC)nc2scc(-c3ccco3)c2c1=O 32.9%
C=CCn1c(=S)[nH]c2scc(-c3ccc(C)o3)c2c1=O 7.5%
C=CCn1c(SCC(=O)N2CCOCC2)nc2scc(-c3ccco3)c2c1=O 22.1%
COc1cc(/C=C/[N+](=O)[O-])ccc1OC(=O)/C=C/c1ccc(F)cc1 17.2%
CC(C)CCN(CCC(C)C)CC(O)Cn1c2ccccc2c(=O)c2ccccc21 (configuration not stated) 8.16%
CC(=O)c1cccc(NC(=S)NC(=O)c2ccccc2C)c1 -10%
COC(=O)CCCCCCCCCC[N+]1(C)CCCCC1 -2.24%
CC(=O)OCCCCCCCCCCC[N+]1(C)CCCCC1 27.6%
COc1cc([N+](=O)[O-])ccc1NC(=O)Nc1cnccn1 13.4%
Cc1[nH]n(-c2ccccc2)c(=O)c1C=Nc1ccc2[nH]c(=O)[nH]c2c1 19.5%
Nc1ccc(CCS(N)(=O)=O)cc1 2.24%
CCc1ccc(S(=O)(=O)NCC(O)COc2ccc(OC)cc2)cc1 (configuration not stated) 1.57%
O=C(Oc1coc(CSc2ncccn2)cc1=O)c1ccccc1[N+](=O)[O-] 18.4%
Cc1ccc2c3c(c(SCC(=O)Nc4nccs4)nc2c1)CCCC3 -1.03%
Cn1c(-c2ccccc2[N+](=O)[O-])[n+](C)c2ccccc21 11.2%
Cc1cc(/C=C2\C(=N)N3N=C(CC(=O)N4CCOCC4)SC3=NC2=O)c(C)n1-c1ccccc1 11.9%
CCOC(=O)C1CC2CC(C1)CN(C(=O)C1CCCCC1)C2 (configuration not stated) 1.74%
O=[N+]([O-])c1ccccc1N=Nc1ccc(O)cc1 16.2%
C/C(=N\Nc1ccc([N+](=O)[O-])cc1)c1ccc(O)cc1 23.8%
[O-]/C(=C(\C(=S)NCc1ccco1)[n+]1ccccc1)c1ccccc1Br 20.6%
CS(=O)(=O)c1ccc(Cl)c(NC(=O)CCNC(=O)c2ccco2)c1 1.63%
CC(C)c1nnc(NC(=O)CCC(=O)N2CCC(Cc3ccccc3)CC2)s1 16.2%
CC(C)CN1C(=O)c2ccc(C(=O)Nc3ccccn3)cc2C1=O 3.11%
C=CCN1CC(c2nc3ccccc3n2CCOc2ccccc2)CC1=O (configuration not stated) -0.56%
CN(CC(=O)Nc1ccc(N2CCOCC2)cc1)CC(=O)Nc1ccc(N2CCOCC2)cc1 21.6%
CN(C)/N=C/c1ccc(N2CCOCC2)cc1 16.2%
CN(C)C(CNc1ccc(S(C)(=O)=O)cc1[N+](=O)[O-])Cc1ccccc1 (configuration not stated) -5.33%
CCOC(=O)/C(C#N)=C/Nc1ccccc1NS(=O)(=O)c1ccc(C)c(C)c1 9.42%
